# Data from PubChem BioAssay AID504692 (The Scripps Research Institute Molecular Screening Center, 2011).
# The whole screen tested about 340,000 compounds, of which about 2,000 (0.59%) were called active. Rule as the data show it: active = activation mostly above about 9.5% (no sharp cut-off); inactive = mostly below about 7.6%. The entries come from a sample that favours actives as a whole.
# Molecular target: 5-hydroxytryptamine receptor 5A (Homo sapiens) (UniProt P47898)
# Test: activation of human 5-HT5A receptor – cell-based, luminescence, full-deck HTS, counter-screen for OPRM1-OPRD1 heterodimer agonist project, primary screen (AID 504692);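 also: 0% = cells with vehicle only and 100% = reference agonist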
# Settings: HTR5A agonist assay, at 9.3 µM, active compounds read high
# Sequence of 5-hydroxytryptamine receptor 5A (Homo sapiens) (P47898 whole entry, looked up): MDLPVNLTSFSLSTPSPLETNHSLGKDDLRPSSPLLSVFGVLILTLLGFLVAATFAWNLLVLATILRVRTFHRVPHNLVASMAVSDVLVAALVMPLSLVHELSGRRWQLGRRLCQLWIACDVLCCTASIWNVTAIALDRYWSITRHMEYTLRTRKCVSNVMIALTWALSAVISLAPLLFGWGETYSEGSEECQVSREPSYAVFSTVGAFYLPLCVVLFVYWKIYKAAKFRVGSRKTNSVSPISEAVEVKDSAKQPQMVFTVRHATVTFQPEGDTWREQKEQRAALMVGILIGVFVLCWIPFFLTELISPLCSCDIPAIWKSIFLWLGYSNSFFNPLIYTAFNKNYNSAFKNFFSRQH
row,SMILES,activation
1,Cc1cccc(OCC(=O)Nc2ccccc2F)c1,0.76% (inactive)
2,CC[C@]12c3[nH]c4cc(CCC(=O)N(C)C)ccc4c3CCN1C(=O)[C@@H](CC(=O)NCCCN(C)C)C[C@@H]2C(=O)N1CCN(C(=O)c2ccco2)CC1,4.2% (active)
3,COc1cc(OC)cc(C(=O)Nc2ccc(-c3nc4ccccc4o3)c(O)c2)c1,13.9% (active)
4,NC(=O)N1CCCC1C(=O)Nc1ccc(Cl)c(Cl)c1 (stereo not drawn),1.66% (inactive)
5,COc1ccc(S(=O)(=O)N2CCC(C(=O)NCCC(=O)NCc3cccc(OC)c3)CC2)cc1,-0.19% (inactive)
6,COc1ccc(C(=O)NC2=NCCS2)c(OC)c1,4.66% (inactive)
7,CCOc1ccc(CN2CCN(Cc3ccc(C)o3)CC2CCO)cc1 (stereo not drawn),-1.69% (inactive)
8,Cc1c(Cl)c([N+](=O)[O-])nn1Cc1ccc(C(=O)N/N=C\c2cc(Cl)ccc2O)o1,13% (active)
9,Cc1ccc2[nH]cc(CCCN3C(=O)c4ccccc4C3=O)c2c1,-1.1% (inactive)
10,CCOc1cc(N2CCOCC2)c(OCC)cc1NC(=O)C1=NN(c2cccc(C)c2)C(=O)CC1,11.3% (inactive)
11,O=C(NC1CCCC1)c1cc(-c2ccccc2)on1,-5.2% (inactive)
12,COC(=O)c1ccc(NCc2cc(O)ccc2O)cc1,6.1% (inactive)
13,N#Cc1ccc(/C=C2\CCn3c2nc2cc(C(=O)O)ccc2c3=O)cc1,-2.04% (inactive)
14,CCc1ccc(C2N3CC4([N+](=O)[O-])CN2CC([N+](=O)[O-])(C3)C4(C)C)cc1 (stereo not drawn),2.6% (inactive)
15,O=C(c1cnc(Cl)c(Cl)c1)N1CCN(S(=O)(=O)c2ccc(F)cc2)CC1,-1.02% (inactive)
16,CC(C)Oc1ccc(C(=O)NCC(=O)Nc2ccc3c(c2)CCC3)cc1,-1.62% (inactive)
17,O=C(COC(=O)/C=C/c1ccc(S(=O)(=O)N2CCCCCC2)cc1)NCc1ccccc1Cl,-5.05% (inactive)
18,Cc1cc(OCCN2CCCC2)ccc1C(C)C,8.01% (inactive)
19,CCOC(=O)[C@H]1CCC[C@@H](NS(=O)(=O)c2ccc(NC(C)=O)cc2)C1,12.5% (active)
20,Cc1ccc(C(=O)NC2CCN(C(=O)Nc3ccccc3Cl)CC2)cc1,-0.54% (inactive)
21,O=C(CN(C(=O)c1csnn1)c1cccc(F)c1)NCc1ccc(F)cc1,-2.96% (inactive)
22,CCCN(CC1CC1)C(=S)NC(=O)c1ccccc1Br,-3.6% (inactive)
23,CCOc1ccc(NC(=O)Nc2cc(C)on2)cc1,14.5% (active)
24,CCc1cc2c(NC(Cc3ccccc3)C(=O)O)ncnc2s1 (stereo not drawn),-3.53% (inactive)

row,SMILES,activation
1,Cc1ccc(C2CCN(C(=S)Nc3cccc(Cl)c3)C2)cc1 (stereo not drawn),1.97% (inactive)
2,CSc1nc2sc3c(c2c(=O)[nH]1)CCc1ccccc1-3,12.1% (active)
3,COc1ccc2[nH]cc(CCN3C(=O)c4ccc(C(=O)O)cc4C3=O)c2c1,27% (active)
4,COc1ccc(CN2CCN(C(=O)CCC(=O)Nc3nnc(C(C)C)s3)CC2)cc1F,2.2% (inactive)
5,OC(COCCC12CC3CC(CC(C3)C1)C2)CN1CCCCC1 (stereo not drawn),3.12% (inactive)
6,CCOC(=O)c1c(-c2ccc(C)cc2C)csc1NC(=O)CSc1nnnn1C,0.24% (inactive)
7,CN(CCC(=O)Nc1cc(S(=O)(=O)N(C)C)ccc1Cl)CC(=O)Nc1ccc(F)cc1,11.8% (active)
8,O=C(O)COc1ccc(/C=N/O)cc1Br,1.32% (inactive)
9,Cc1ccn2c(c1)nc(=O)c1cc(S(=O)(=O)N3CCC(C)CC3)ccc12,0.6% (inactive)
10,Cc1ccc(SCCC(=O)Nc2cc(C)on2)cc1,-4.61% (inactive)
11,CC(C)(C)C(=O)NC(NC(=S)Nc1ccc(S(N)(=O)=O)cc1)C(Cl)(Cl)Cl (stereo not drawn),3.71% (inactive)
12,Cc1cc(C(=O)NNS(=O)(=O)c2ccccc2C(F)(F)F)nn1C(C)(C)C,-2.85% (inactive)
13,O=C(Cc1ncc(C(F)(F)F)cc1Cl)Nc1cccc(Br)c1,-3.41% (inactive)
14,CC1(C)C2CCC1(CS(=O)(=O)NCCc1c[nH]c3ccccc13)C(=O)C2 (stereo not drawn),41.5% (active)
15,NC(=O)C1(N2CCCCC2)CCN(C2CC(=O)N(Cc3ccc(N4CCCC4=O)cc3)C2=O)CC1 (stereo not drawn),1.47% (inactive)
16,Nc1ccc(C(=O)N2CCN(S(=O)(=O)c3ccc(Cl)cc3)CC2)cc1[N+](=O)[O-],-1.02% (inactive)
17,CN(CCOc1ccc(Br)cc1)CC(=O)Nc1cccc(S(=O)(=O)NC2=NCCC2)c1,12.7% (active)
18,COCCCN1C(=O)c2ccc(C(=O)Nc3ccc(OC)cc3OC)cc2C1=O,-0.44% (inactive)
19,COc1ccc(C2CC(c3cccs3)=Nc3ccccc3S2)cc1OC (stereo not drawn),0.29% (inactive)
20,C/C=C/C(=O)OCC(=O)Nc1ccc(F)cc1Cl,6.73% (inactive)
21,O=C1CCCC2=C1C(c1cccs1)n1nc(SCc3ccccc3)nc1N2 (stereo not drawn),1.85% (inactive)
22,CN(CC(=O)NCc1ccc(Cl)cc1)S(=O)(=O)c1cccs1,1.02% (inactive)
23,Cn1nc(C(C)(C)C)c([N+](=O)[O-])c1C(N)=O,-3.65% (inactive)
24,CC(C)(C)n1ncc2c(=O)n(Cc3ccc(Cl)cc3)cnc21,3.5% (inactive)

row,SMILES,activation
1,CCOC(=O)C1C(c2ccc(O)cc2)NC(=O)NC1(O)C(F)(F)F (stereo not drawn),3.08% (inactive)
2,O=C1CCCc2nn(-c3ccccc3)nc21,-0.59% (inactive)
3,COc1cccc(OCC(O)CNC(=O)c2oc3c(C)c(C)ccc3c2C)c1 (stereo not drawn),0.14% (inactive)
4,CCOc1ccc(NC(=O)c2cc(C)nc3ccccc23)cc1,6.43% (inactive)
5,CC(C)(C)OC(=O)CNC(=O)c1[nH]cnc1C(=O)N[C@@H](Cc1ccccc1)C(=O)OCc1ccccc1,9.43% (inactive)
6,COc1cccc(C(=O)NNS(=O)(=O)c2ccc(F)cc2)c1,-2.33% (inactive)
7,Cc1nc2ccccc2c(C(=O)O)c1-c1ccccn1,-0.26% (inactive)
8,O=C(NCc1ccccc1)C(=O)NCC1OCCN1S(=O)(=O)c1ccc(Br)cc1 (stereo not drawn),5.82% (inactive)
9,Nc1ccc2nn(-c3ccc(Cl)cc3)nc2c1,3.34% (inactive)
10,Cc1cc(-c2ccc(C)c(S(=O)(=O)NCCCN(Cc3ccccc3)C(C)C)c2)on1,-3.67% (inactive)
11,O=C(c1cccc([N+](=O)[O-])c1)N1CCN(Cc2ccccc2)CC1,5.31% (inactive)
12,Cc1ccc(C)c(Cn2nnc3c(=O)[nH]c(C(=O)Nc4ccc(F)cc4)nc32)c1,-2.89% (inactive)
13,CCc1ccc(C(=O)NC(=S)Nc2ccccc2N2CCOCC2)cc1,-3.97% (inactive)
14,Cc1cc(-c2ccc(C)c(S(=O)(=O)NC(C)Cc3ccco3)c2)on1 (stereo not drawn),11.8% (active)
15,CC(NC(=O)COc1ccc(-c2ccccc2)cc1)C1CCCO1 (stereo not drawn),4.73% (inactive)
16,CCc1nn(CCCC(=O)Nc2ccc(C)cc2C)c(=O)c2cc3occc3n12,0.19% (inactive)
17,CCCN(CCc1ccccc1)C1CCc2c(O)cccc2C1 (stereo not drawn),24.5% (active)
18,Cc1ccc2nc(-c3ccncc3)cc(C(=O)Nc3ccncc3)c2c1,21% (active)
19,COc1ccc(CCNC(=O)C(Sc2ccccn2)c2ccccc2)cc1OC (stereo not drawn),2.72% (inactive)
20,CCOC(=O)c1c(NC(=O)Cn2nc(C(F)(F)F)cc2C)sc2c1CCC2,12.1% (active)
21,O=C(CSc1nncn1-c1cccnc1)N1CCOCC1,1.54% (inactive)
22,Cc1csc2nc(COC(=O)c3cccc(N(C)C)c3)cc(=O)n12,-1.39% (inactive)
23,CCc1ccc(NC(=O)CN2C(=O)COc3ccc(S(=O)(=O)N4CCCC4)cc32)cc1,0.59% (inactive)
24,Cc1c(OC(C)C(=O)NCC2CCC(C(=O)O)CC2)ccc2c1oc(=O)c1ccccc12 (stereo not drawn),1% (inactive)

row,SMILES,activation
1,CN(c1ccccc1)S(=O)(=O)c1cc(C(=O)OCC(=O)N2CCN(C(=O)c3ccco3)CC2)ccc1Cl,3.06% (inactive)
2,CCCCCc1ccc(-c2ccc(C(=O)O)cc2)nc1,4.14% (inactive)
3,CCn1c2c(c3ccc(OC)cc31)CCCC2=O,2.01% (inactive)
4,Fc1ccccc1OCCSc1nc2ccccc2o1,4.15% (inactive)
5,CCOC(=O)CC(=O)CSc1nc(-c2ccccc2)cc(-c2ccc(Cl)cc2)c1C#N,10.7% (active)
6,COc1c(N2CCN(C(=S)Nc3ccccc3F)C(C)C2)c(F)cc2c(=O)c(C(=O)O)cn(C3CC3)c12 (stereo not drawn),-0.11% (inactive)
7,O=C(COc1ccc(-n2cnnn2)cc1)Nc1ccccc1Cl,5.09% (inactive)
8,COc1ccc(C(=O)O/N=C(\N)Cc2ccc(Cl)cc2Cl)cc1OC,27.1% (active)
9,CCn1nnc(NC(=O)c2cc(Cl)c(OC)c(Cl)c2)n1,-6.18% (inactive)
10,O=C(Nc1ccccc1Cl)O/N=C(/c1ccccc1)c1ccccn1,12.7% (active)
11,CCOc1cc(/C=C2/N=C(c3ccc(C(C)(C)C)cc3)OC2=O)cc(Cl)c1OS(C)(=O)=O,13.3% (active)
12,COc1ccc(C(=O)NCc2ccc(Cl)cc2)cc1S(=O)(=O)N1CCCC1,-0.47% (inactive)
13,COc1ccc(S(=O)(=O)Nc2cc(C)on2)cc1NC(C)=O,1.04% (inactive)
14,COc1cccc(-n2c(SCC(=O)c3c[nH]c4ccccc34)nc3ccccc3c2=O)c1,-2.91% (inactive)
15,Cc1c(C(=O)N2CCCc3ccccc32)oc2ccccc12,5.91% (inactive)
16,Cc1nc(C(=O)NCc2ccccc2)sc1C1(C)CC(c2cccnc2)=NO1 (stereo not drawn),6.13% (inactive)
17,CN(Cc1ccco1)S(=O)(=O)c1nnc(NC(=O)c2ccccc2)s1,2.57% (inactive)
18,CCCN1C(=O)C(NS(=O)(=O)c2ccc(N)cc2)(C(F)(F)F)C(C(=O)OC)=C1C (stereo not drawn),-4.18% (inactive)
19,O=C(CN(c1ccccc1)S(=O)(=O)c1ccc(Cl)cc1)Nc1ccccc1C(=O)N1CCCC1,-0.02% (inactive)
20,CCOc1cc(N2CCOCC2)c(OCC)cc1NC(=O)c1cc(C)nc2ccccc12,14.2% (active)
21,Cc1cc(S(=O)(=O)NC2CCCCC2)ccc1OCC(=O)NCc1cccnc1,7.03% (inactive)
